In PubChem BioAssay (NCI):
This is part of a sample that, as a whole, favours compounds with a hit. Of some 83,000 tested, about 20% had one in any assay.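 In brief: 96-well plates, 48 h treatment, single concentration, percent growth endpoint.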 Activity calls are given as the source filed them. How the source made its calls: active means growth percent below 10; inactive means the rest.

Each compound was assayed on HL-60(TB) leukemia (assay: NCI-60 one-dose screen, 48 h (100 = growth as untreated, 0 = no growth, -100 = all killed)). Details: 10 µM unless noted.
With CCO/C=N/C1=C(C#N)C(c2ccc(Cl)cc2)c2c(c3ccc(C)cc3[nH]c2=O)O1 (stereo not given) the growth was 88.6% (inactive).
In the case of Nc1ncn(C2OC(CO)C(O)C2O)c(=O)n1 (stereo not given), the growth is reported as -44.6% (active).
In the case of CCN(Cc1ccc(Cl)c(Cl)c1)c1ccc2nc(N)nc(N)c2c1C, the growth is reported as -79.5% (active).
With COP(=O)(OC)/C(=N\NS(=O)(=O)c1ccc(C)cc1)c1ccccc1 the growth was 100% (inactive).
For O=C(CCc1nnc(SCc2ccccc2)s1)c1nc2ccccc2[nH]1, the growth was 92.3% (inactive).
In the case of NC(N)=NN=c1c(=O)c2ccccc2c1=O, the growth is reported as 95.2% (inactive).
For Fc1cnccc1-c1nc2ccc3[nH]ncc3c2c2c1CCCC2, the growth was 16.9% (inactive).
In the case of N=c1nc(N)ncn1-c1ccccc1, the growth is reported as 110% (inactive).
In the case of CCCc1n(Cc2ccc3ccccc3n2)cc[n+]1Cc1ccc2ccccc2c1, the growth is reported as -53.7% (active).
CCc1nn2c(-c3cc(OC)c(OC)c(OC)c3)c(-c3cc(OC)c(OC)c(OC)c3)nc2s1 was tested, and the growth was 59.3% (inactive).
For Cc1ccc(S(=O)(=O)N/N=C2\CC3CCC2(C)C3(C)C)cc1 (stereo not given), the growth was 116% (inactive).
With O=C(Nc1ccc(Cl)c(Cl)c1)NC(CO)(CO)CO the growth was 102% (inactive).
In the case of CCOc1ccc(C2N(c3cc(OC)c(OC)c(OC)c3)C(=O)C2(F)F)cc1 (stereo not given), the growth is reported as -16% (active).
For c1ccc2cc(C[n+]3ccn(CCCCCCCn4cc[n+](Cc5ccc6ccccc6c5)c4)c3)ccc2c1, the growth was 32.9% (inactive).
With COc1cc(-c2nn(-c3ccc(Br)cc3)cc2CO)ccc1O the growth was 74.8% (inactive).
With CSc1nc(N)c(NS(=O)(=O)c2ccc(C(C)=O)cc2)c(=O)[nH]1 the growth was 108% (inactive).
With CC(C)(C)n1cc(-c2ccnc(NCCCNS(=O)(=O)c3ccc(C(F)(F)F)cc3)c2)c(-c2cccc(F)c2)n1 the growth was 94.6% (inactive).
In the case of Cc1c(Cl)cccc1C(=O)Nc1nc2c(s1)CN(C(=O)Nc1cccc(C(F)(F)F)c1)CC2, the growth is reported as 6.4% (active).
For COCCn1cc(-c2nc(-c3cn(CCOC)c4ncccc34)cs2)c2ccccc21, the growth was 114% (inactive).
Clc1cccc(Nc2nc(Nc3cnc4ccccc4c3)c3[nH]cnc3n2)c1 was tested, and the growth was 121% (inactive).
In the case of CC[C@]1(O)CC2CN(CCc3c([nH]c4ccccc34)[C@@](C(=O)OC)(c3cc4c(cc3OC)N(C=O)[C@H]3[C@@](O)(C(=O)OC)[C@H](OC(C)=O)[C@]5(CC)C=CCN6CC[C@]43[C@@H]65)C2)C1 (stereo not given in full), the growth is reported as 7.11% (active).
O=C(N=c1n(-c2ccccc2)nc2n1CCN2C1=NCCN1C(=O)c1ccc(Cl)cc1)c1ccc(Cl)cc1 was tested, and the growth was 51.2% (inactive).
In the case of Cc1cc(Nc2cc(N3CCN(C)CC3)nc(/C=C/c3ccccc3)n2)n[nH]1, the growth is reported as -29.7% (active).
COc1ccc(C(O)c2cc3c(N)c(C(=O)Nc4cccc(OC)c4)sc3nc2C)cc1 (stereo not given) was tested, and the growth was -55.9% (active).
With COc1ccc(OC)c(CCn2cncc2-c2c[nH]c3ccccc23)c1 the growth was 80.8% (inactive).
N#Cc1c(NCc2ccccc2I)sc2c1CCCCC2 was tested, and the growth was 100% (inactive).
CC/C=C(\C)C(CCC)(CN=O)C(=O)OCC (stereo not given) was tested, and the growth was 110% (inactive).
For O=S(=O)(NCCCNc1nccc(-c2c(-c3ccccc3)nc3sccn23)n1)c1ccc(F)cc1, the growth was 22.5% (inactive).
For CN1CCN(c2ccc(-c3ccc4ncc(C#N)c(Nc5ccc(F)c(Cl)c5)c4c3)cn2)CC1, the growth was 38.1% (inactive).
For COc1ccc2c(c1)OC(N)=C(C#N)C2c1ccc(F)cc1 (stereo not given), the growth was -14.7% (active).
With O=c1[nH]n(-c2ccccc2)c(=O)cc1Cl the growth was 103% (inactive).
In the case of COc1ccc(CNC(=O)C(=O)[C@H](Cc2ccccc2)NC(=O)c2[nH]c3ccccc3c(=O)c2C)cc1, the growth is reported as 110% (inactive).
In the case of Cc1ccc(C(=O)/C(=C/c2ccc([N+](=O)[O-])cc2)SCc2ccc(Cl)cc2)cc1, the growth is reported as 58% (inactive).
In the case of Nc1ccccc1NC(=O)c1ccc(-n2nc(-c3ccccc3)c3ccccc32)cc1, the growth is reported as -4.94% (active).
With COc1ccc(NC(=O)CSc2oc(-c3ccccc3)nc2S(=O)(=O)c2ccc(Cl)cc2)c(OC)c1 the growth was 49.4% (inactive).
COc1cc2cc(Oc3ccc(NC(=O)Nc4ccc(C(F)(F)F)cc4)cc3)c(C)nc2cc1OC was tested, and the growth was 75.3% (inactive).
O=C1/C(=C/c2ccc(Br)cc2)COc2ccc(O)c(O)c21 was tested, and the growth was -23.2% (active).
CC(=O)OCC1CCC(COC(C)=O)CC1 (stereo not given) was tested, and the growth was 85.5% (inactive).
With NC1=NN(O)C2=CC([N+](=O)[O-])C=CC2=N1 (stereo not given) the growth was 103% (inactive).
Cc1ccc2[nH]c(=O)c3c(c2c1)Oc1ncn2nc(-c4ccco4)nc2c1C3c1ccc(Cl)cc1 (stereo not given) was tested, and the growth was 96.8% (inactive).
